PubChem BioAssay (NCI)
This is part of a sample that, as a whole, favours compounds with a hit. Of some 83,000 tested, about 20% had one in any assay.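 Single-concentration screen, 48 h exposure, 96-well plates. Endpoint: percent growth. Below 10 = active.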 Values without a mark were called inactive. Activity calls are given as the source filed them.

What was measured:
Assay in all cases: NCI-60 one-dose screen, 48 h (100 = growth as untreated, 0 = no growth, -100 = all killed)
Settings in all cases: 10 µM unless noted
SR leukemia = test system: SR leukemia
RPMI-8226 leukemia = test system: RPMI-8226 leukemia
OVCAR-8 ovarian = test system: OVCAR-8 ovarian
OVCAR-5 ovarian = test system: OVCAR-5 ovarian
OVCAR-4 ovarian = test system: OVCAR-4 ovarian
SK-OV-3 ovarian = test system: SK-OV-3 ovarian
IGROV1 ovarian = test system: IGROV1 ovarian
OVCAR-3 ovarian = test system: OVCAR-3 ovarian
HS 578T breast = test system: HS 578T breast
NCI/ADR-RES ovarian = test system: NCI/ADR-RES ovarian

| SMILES | growth (SR leukemia) | growth (RPMI-8226 leukemia) | growth (OVCAR-8 ovarian) | growth (OVCAR-5 ovarian) | growth (OVCAR-4 ovarian) | growth (SK-OV-3 ovarian) | growth (IGROV1 ovarian) | growth (OVCAR-3 ovarian) | growth (HS 578T breast) | growth (NCI/ADR-RES ovarian) |
| --- | --- | --- | --- | --- | --- | --- | --- | --- | --- | --- |
| COc1cc2c(cc1O)CC[C@@H]1[C@@H]2CC[C@]2(C)[C@@H](NCCN(C)C)CC[C@@H]12 | -67.2% (active) | -59.9% (active) | -79% (active) | -84% (active) | -63.3% (active) | -90% (active) | -74.8% (active) | -88.3% (active) | -56.9% (active) | -85.9% (active) |
| COc1ccc(-c2nn(-c3ccc(Cl)cc3)cc2-c2nc3ccccc3[nH]2)cc1 | 80.3% | 93.9% | 105% | 110% | 88% | 101% | 71.4% | 94% | 93% | 102% |
| CC(=O)NCC1c2c(n(C)c3c(Cl)c(Cl)ccc23)C(=O)NC1(C)C (stereo not given) | 75.2% | 100% | 91.3% | 88.7% | 103% | 116% | 96.5% | 107% | 104% | 88.1% |
| Clc1ccc2c(NCCCNc3nc(-n4ccnc4)nc4ccccc34)ccnc2c1 | 58.4% | 69.3% | 86.2% | 96.3% | 75% | 94.5% | 79.1% | 90.2% | 84.6% | 101% |
| COc1ccc(N=Nc2nccs2)c(O)c1 | 11.5% | 21.6% | 20.2% | 87.2% | 22.4% | 52.4% | 25% | 33.1% | 85.3% | 14.4% |
| Cc1ccccc1COc1ccc(-c2ccnn2-c2ccc(Cl)cc2)cc1 | 33.8% | 77.6% | 75.3% | 91.7% | 85.7% | 63.7% | 57.5% | 26.6% | 60.9% | 38% |
| O=C1OCC2=C1C(c1ccncc1)c1cc3c(cc1N2CCO)OCO3 (stereo not given) | 122% | 103% | 98.8% | 100% | 100% | 87.3% | 101% | 105% | 87% | 104% |
| Oc1cccc(-c2nc(N3CCOCC3)c3c4c(sc3n2)CCCC4)c1 | 70.3% | 61% | 51.9% | 82.7% | 45.9% | 30.6% | 3.92% (active) | 56.9% | 10.2% | 52.1% |
| Oc1cccc2ccc(N/N=C/c3cc(CN4CCOCC4)c(O)c4ncccc34)nc12 | 2.95% (active) | 16.2% | 13% | 28.3% | 14.2% | -14.9% (active) | 18.7% | 23.2% | 36.3% | 2.84% (active) |
| Cn1cc(-c2nonc2-c2cn(C)c3ccc(F)cc23)c2ccccc21 | 31.3% | 13.5% | 28.5% | 41.5% | 41.6% | 41.5% | 24.6% | -18.9% (active) | 3.84% (active) | 4.44% (active) |
| O=c1c(F)cn(Cc2ccccc2CCl)c(=O)n1Cc1ccccc1CCl | -57.5% (active) | -48.6% (active) | -20.3% (active) | -76.8% (active) | -15.3% (active) | 10.3% | -37.3% (active) | -44.6% (active) | -3.05% (active) | -9.91% (active) |
| CN(Cc1cc(Cl)cc(Cl)c1O)Cc1cc(Cl)cc(Cl)c1O | 62.6% | 70.7% | 63.6% | 89.8% | 40.2% | 78.3% | 54.2% | 49.1% | 92.8% | 62.4% |
